Reference: PubChem BioAssay
The source made the active and inactive calls.

Key:
[1] = test system: Plasmodium falciparum Sir2 (PF13_0152, Sir2A); experiment: Plasmodium falciparum Sir2A binding compounds – biochemical, small-molecule microarray, 635 nm fluorescence, primary screen (AID 1098); conditions: fluorescence 635 nm, higher = more signal;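 also: score merges spot fluorescence intensity with its signal-to-noise ratio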
[2] = probe aDKK1 binding to arrayed compounds – biochemical, biotinylated probe, 635/667 nm fluorescence, primary screen (AID 1099); conditions: small-molecule microarray, higher = more signal;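 also: score merges 667nm spot fluorescence with signal to noise across triplicate slides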
[3] = probe aCHRDL2 binding to arrayed compounds – biochemical, biotinylated probe, 635/667 nm fluorescence, primary screen (AID 1100); conditions: small-molecule microarray, higher = more signal
[4] = change in splice reporter luminescence, either direction, cell-based, HEK293, spliceosome inhibition project, primary screen (AID 1101); conditions: HEK293 splicing luciferase reporter, 24 h, higher = more signal, called active from +8 up or from −8 down;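 also: HEK293 cells carrying a splicing-competent luciferase reporter gene; test concentration not given here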
[5] = molecular target: Fibroblast growth factor 10 (Homo sapiens) (UniProt O15520); experiment: compounds binding fibroblast growth factor 10 – biochemical, small-molecule microarray, 635 nm fluorescence, primary screen (AID 1102); conditions: FGF10 binding, fluorescence 635 nm, higher = more signal
Fibroblast growth factor 10 (Homo sapiens), sequence (O15520 whole entry, looked up): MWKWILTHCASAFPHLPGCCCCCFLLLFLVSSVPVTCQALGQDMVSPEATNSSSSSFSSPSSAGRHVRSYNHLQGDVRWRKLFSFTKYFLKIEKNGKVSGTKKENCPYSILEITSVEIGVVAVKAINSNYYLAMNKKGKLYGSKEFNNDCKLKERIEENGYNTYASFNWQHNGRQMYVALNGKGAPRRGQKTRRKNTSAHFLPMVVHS

[6] = test system: glycogen synthase kinase-3 (GSK3A per assay name; protocol says GSK3B); experiment: compounds binding glycogen synthase kinase-3 – biochemical, small-molecule microarray, 635 nm fluorescence, GSK3A, primary screen (AID 1103); conditions: fluorescence 635 nm, higher = more signal; also: the record names both GSK3A and GSK3B
[7] = molecular target: Epidermal growth factor receptor (Homo sapiens) (UniProt P00533); experiment: compounds binding epidermal growth factor receptor – biochemical, small-molecule microarray, 635 nm fluorescence, primary screen (AID 1104); conditions: EGFR binding, higher = more signal;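 also: score merges 667 nm emission intensity with spot signal to noise over triplicate slides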
Epidermal growth factor receptor (Homo sapiens), sequence (P00533 whole entry, looked up): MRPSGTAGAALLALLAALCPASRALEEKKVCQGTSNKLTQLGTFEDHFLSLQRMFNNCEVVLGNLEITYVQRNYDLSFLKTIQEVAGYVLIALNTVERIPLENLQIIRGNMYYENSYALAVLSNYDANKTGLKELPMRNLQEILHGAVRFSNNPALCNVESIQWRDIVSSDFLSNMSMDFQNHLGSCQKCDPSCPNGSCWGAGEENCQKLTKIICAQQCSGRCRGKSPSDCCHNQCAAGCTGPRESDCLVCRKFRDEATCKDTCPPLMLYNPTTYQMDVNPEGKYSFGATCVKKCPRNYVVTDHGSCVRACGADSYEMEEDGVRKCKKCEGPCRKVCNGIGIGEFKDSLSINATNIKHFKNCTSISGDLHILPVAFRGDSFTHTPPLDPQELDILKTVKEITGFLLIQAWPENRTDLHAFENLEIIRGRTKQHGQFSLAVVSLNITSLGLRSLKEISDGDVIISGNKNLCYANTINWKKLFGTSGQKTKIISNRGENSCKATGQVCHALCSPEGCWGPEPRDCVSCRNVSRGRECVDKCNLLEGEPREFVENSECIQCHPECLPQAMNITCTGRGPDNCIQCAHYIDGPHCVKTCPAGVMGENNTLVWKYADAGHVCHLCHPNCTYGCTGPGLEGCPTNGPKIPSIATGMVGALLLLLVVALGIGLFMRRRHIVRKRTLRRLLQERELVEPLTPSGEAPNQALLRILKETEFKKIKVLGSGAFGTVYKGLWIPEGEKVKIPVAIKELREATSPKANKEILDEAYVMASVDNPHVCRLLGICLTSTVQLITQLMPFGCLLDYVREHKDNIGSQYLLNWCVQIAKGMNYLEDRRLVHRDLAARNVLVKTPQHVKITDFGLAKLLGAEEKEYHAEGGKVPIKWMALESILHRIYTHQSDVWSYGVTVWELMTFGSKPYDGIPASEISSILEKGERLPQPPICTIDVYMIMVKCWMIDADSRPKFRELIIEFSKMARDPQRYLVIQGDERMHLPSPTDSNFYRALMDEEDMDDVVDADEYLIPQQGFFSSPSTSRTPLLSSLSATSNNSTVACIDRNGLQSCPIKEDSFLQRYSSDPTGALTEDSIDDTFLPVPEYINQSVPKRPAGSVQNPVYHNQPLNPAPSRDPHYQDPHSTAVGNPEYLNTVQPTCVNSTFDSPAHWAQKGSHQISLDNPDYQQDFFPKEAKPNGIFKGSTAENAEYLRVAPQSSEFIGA

[8] = molecular target: Follistatin-related protein 3 (Homo sapiens) (UniProt O95633); experiment: compounds binding follistatin-related protein 3 – biochemical, small-molecule microarray, 635 nm fluorescence, primary screen (AID 1105); conditions: FSTL3 binding, higher = more signal;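 also: score merges emission near 667 nm and signal to noise per printed spot across three slides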
Follistatin-related protein 3 (Homo sapiens), sequence (O95633 whole entry, looked up): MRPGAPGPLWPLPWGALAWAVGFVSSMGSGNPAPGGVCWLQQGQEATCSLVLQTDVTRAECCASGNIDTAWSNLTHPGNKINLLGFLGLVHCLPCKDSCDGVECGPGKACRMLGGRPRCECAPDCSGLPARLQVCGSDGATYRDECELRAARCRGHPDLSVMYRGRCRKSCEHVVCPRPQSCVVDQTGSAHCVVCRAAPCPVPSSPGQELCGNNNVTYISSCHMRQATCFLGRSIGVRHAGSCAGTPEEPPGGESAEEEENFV

[9] = molecular target: Dickkopf-related protein 1 (Homo sapiens) (UniProt O94907); experiment: small molecules binding DKK1 protein – biochemical, small-molecule microarray, 635 nm fluorescence scan, primary screen (AID 1106); conditions: higher = more signal;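 also: score merges emission near 667 nm with signal to noise over three replicate slides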
Dickkopf-related protein 1 (Homo sapiens), sequence (O94907 whole entry, looked up): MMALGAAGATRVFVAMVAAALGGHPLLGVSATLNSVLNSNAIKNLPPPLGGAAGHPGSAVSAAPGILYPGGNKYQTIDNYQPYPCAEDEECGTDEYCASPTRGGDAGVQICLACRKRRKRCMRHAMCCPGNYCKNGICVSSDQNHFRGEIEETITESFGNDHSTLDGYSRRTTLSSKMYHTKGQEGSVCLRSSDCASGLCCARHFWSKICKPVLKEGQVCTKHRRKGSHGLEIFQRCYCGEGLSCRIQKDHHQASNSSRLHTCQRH

[10] = test system: Inhibin beta A chain (activin A); experiment: small molecules binding activin A – biochemical, small-molecule microarray, 635 nm fluorescence scan, primary screen (AID 1107); conditions: INHBA, higher = more signal;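 also: mouse activin A protein probed at 4.33 µg/mL on printed slides; score merges bound-protein fluorescence near 667 nm with spot signal-to-noise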
[11] = test system: Human papillomavirus type 1a protein E7 (residues 44-93); experiment: small molecules binding HPV E7 44-93 – biochemical, small-molecule microarray, residues 44-93, 635 nm fluorescence, primary screen (AID 1108); conditions: fluorescence 635 nm, higher = more signal;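 also: E7 fragment applied at 1 µg/mL in TBST for 1 h at 4 C; score combines spot fluorescence with its signal to noise ratio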
[12] = hepatitis C replication reporter changes, two-sided – Huh7 cells, luciferase reporter, HCV replication inhibitor project, primary screen (AID 1109); conditions: Huh7 HCV replicon luciferase reporter, 48 h; higher = more signal;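 also: huh7 hepatoma cells harbouring a luciferase neomycin HCV replicon reporter; luciferase luminescence as measure of HCV replicon replication; test concentration not given here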
[13] = molecular target: Left-right determination factor 2 (Homo sapiens) (UniProt O00292); experiment: small molecules binding LEFTY2 protein – biochemical, small-molecule microarray, 635 nm fluorescence scan, primary screen (AID 1110); conditions: higher = more signal
Left-right determination factor 2 (Homo sapiens), sequence (O00292 whole entry, looked up): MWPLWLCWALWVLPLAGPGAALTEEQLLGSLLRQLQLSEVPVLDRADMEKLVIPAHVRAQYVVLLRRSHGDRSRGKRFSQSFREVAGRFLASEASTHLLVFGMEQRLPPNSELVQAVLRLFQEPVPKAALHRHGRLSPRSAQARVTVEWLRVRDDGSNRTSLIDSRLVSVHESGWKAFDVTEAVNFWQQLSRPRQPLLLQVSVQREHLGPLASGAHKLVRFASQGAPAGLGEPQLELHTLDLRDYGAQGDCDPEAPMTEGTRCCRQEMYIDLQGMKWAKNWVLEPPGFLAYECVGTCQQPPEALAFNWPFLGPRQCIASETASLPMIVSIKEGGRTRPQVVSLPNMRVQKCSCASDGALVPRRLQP

[14] = molecular target: Calmodulin-1 (Homo sapiens) (UniProt P0DP23); experiment: small molecules binding calmodulin-1 with EGTA – biochemical, small-molecule microarray, Cy5-labelled CALM1, profiling panel (AID 1111); conditions: Cy5-CALM1 binding fluorescence, higher = more signal;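 also: labelled calmodulin applied in Tris saline Tween buffer holding calcium plus EGTA and DTT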
[15] = molecular target: Calmodulin-1 (Homo sapiens) (UniProt P0DP23); experiment: small molecules binding Ca-loaded calmodulin-1 – biochemical, small-molecule microarray, Cy5-labelled CALM1, plus calcium, artefact control for SMM control-protein annotation, profiling panel (AID 1112); conditions: Cy5-CALM1 binding fluorescence, higher = more signal;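 also: score merges spot fluorescence with signal to noise from triplicate slides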
[16] = probe aWnt5a binding to arrayed compounds – biochemical, biotinylated probe, 635/667 nm fluorescence, primary screen (AID 1113); conditions: small-molecule microarray, higher = more signal;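 also: score merges 667 nm fluorescence intensity with signal-to-noise per printed feature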
[17] = probe aShh binding to arrayed compounds – biochemical, biotinylated probe, 635/667 nm fluorescence, primary screen (AID 1114); conditions: small-molecule microarray, higher = more signal;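 also: probe is biotin-labelled aShh protein from a stem cell growth factor screen; measures binding of labelled protein to compounds printed on the slide; score merges feature fluorescence at 667 nm with signal-to-noise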
[18] = probe aNog binding to arrayed compounds – biochemical, biotinylated probe, 635/667 nm fluorescence, primary screen (AID 1115); conditions: small-molecule microarray, higher = more signal;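 also: probe is biotinylated aNog protein used at 0.15 µg/mL for 1 h at 4 C; z-score combines 667 nm fluorescence of each spot with its signal to noise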
[19] = molecular target: Torsin-1A-interacting protein 1 (Homo sapiens) (UniProt Q5JTV8); experiment: compound microarray binding of lysate hLAP1 – cell lysate, small-molecule microarray, COS7 lysate, 635/667 nm fluorescence, primary screen (AID 1116); conditions: 635 nm fluorescence, higher = more signal
Torsin-1A-interacting protein 1 (Homo sapiens), sequence (Q5JTV8 whole entry, looked up): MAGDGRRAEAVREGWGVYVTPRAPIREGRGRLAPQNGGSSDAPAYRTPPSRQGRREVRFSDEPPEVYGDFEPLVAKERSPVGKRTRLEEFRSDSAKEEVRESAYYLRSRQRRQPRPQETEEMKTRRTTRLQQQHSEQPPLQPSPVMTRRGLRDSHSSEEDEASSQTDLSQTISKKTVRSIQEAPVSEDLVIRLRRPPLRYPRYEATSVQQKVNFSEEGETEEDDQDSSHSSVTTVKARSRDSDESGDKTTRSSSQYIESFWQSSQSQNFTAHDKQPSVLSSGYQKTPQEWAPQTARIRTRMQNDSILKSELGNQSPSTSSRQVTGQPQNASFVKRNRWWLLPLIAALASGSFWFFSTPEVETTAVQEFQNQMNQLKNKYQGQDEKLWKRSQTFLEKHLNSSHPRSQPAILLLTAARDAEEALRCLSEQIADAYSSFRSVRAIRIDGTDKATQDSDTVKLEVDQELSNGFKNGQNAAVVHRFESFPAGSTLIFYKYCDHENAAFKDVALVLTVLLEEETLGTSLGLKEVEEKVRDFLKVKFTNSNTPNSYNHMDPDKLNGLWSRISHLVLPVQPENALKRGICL

[20] = molecular target: Alpha-bungarotoxin (Bungarus multicinctus) (UniProt P60615); experiment: compounds binding labelled alpha-BTX control protein – biochemical, small-molecule microarray, Alexa647 label, 635/667 nm fluorescence, artefact control for SMM control protein annotation, profiling panel (AID 1117); conditions: alpha-BTX-A647 binding fluorescence, higher = more signal
Alpha-bungarotoxin (Bungarus multicinctus), sequence (P60615 whole entry, looked up): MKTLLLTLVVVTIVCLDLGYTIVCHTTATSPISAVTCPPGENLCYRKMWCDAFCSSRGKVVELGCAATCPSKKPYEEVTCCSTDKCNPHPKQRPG

Compound | composite z-score [1] | composite z-score [2] | composite z-score [3] | z-score [4] | composite z-score [5] | composite z-score [6] | composite z-score [7] | composite z-score [8] | composite z-score [9] | composite z-score [10] | composite z-score [11] | z-score [12] | composite z-score [13] | composite z-score [14] | composite z-score [15] | composite z-score [16] | composite z-score [17] | composite z-score [18] | composite z-score [19] | composite z-score [20]
COc1ccc([Si](C)(C)[C@@H]2[C@@H](CCn3cc(CCO)nn3)O[C@]3(C(=O)N(Cc4ccc(N5C(=O)c6cccc7cccc5c67)cc4)c4ccccc43)[C@H]2C)cc1 | 0.831 | 0.134 | 0.207 | -2.39 (inactive) | 0.266 | 0.0923 | 0.248 | 0.334 | 0.258 | 0.581 | 0.119 | -5.16 | 0.316 | 1.22 | 0.863 | -0.0459 | 0.112 | -0.284 | 0.758 | 1.6
C=C(/C(=C/C[C@H](OC(C)=O)c1cccc(OCCO)c1)c1cc(C(=O)OC)ccc1OC)C(C)C | 0.86 | -0.0559 | 0.132 | -0.846 (inactive) | 0.306 | -0.116 | -0.805 | -0.948 | -0.316 | 0.576 | -0.0954 | -0.556 | -0.516 | -1 | -0.551 | -0.124 | -0.0337 | 0.209 | 0.19 | -1.33
CCCCC(=C=CC[C@@H](O)c1ccc(OCCO)cc1)C[C@@H](O)c1cc(Cl)cc(Cl)c1O | 0.157 | 0.279 | 0.577 | -2 (inactive) | 0.697 | -0.167 | -0.723 | -0.0492 | -0.344 | 0.588 | -0.258 | -1.99 | -0.0836 | 0.863 | 0.83 | -0.124 | -0.221 | 0.342 | 0.497 | 0.166
CCCNC(=O)[C@@H]1c2ccccc2C(=O)N(Cc2cc(C(F)(F)F)cc(C(F)(F)F)c2)[C@H]1c1ccc(CO)cc1 | 1.23 | 0.829 | 0.803 | -0.443 (inactive) | 0.238 | 0.459 | -0.112 | 0.268 | -0.196 | 0.0686 | 0.35 | -0.392 | -0.402 | 0.394 | 0.544 | -0.146 | 0.188 | 0.527 | 0.238 | 1.22
CC(C)(C)OC(=O)CC[C@]1(C(=O)NCc2ccccc2)COC(c2ccc(OCCCO)cc2)=N1 | 1.31 | 1.07 | 1.21 | -0.264 (inactive) | 0.361 | 0.319 | -0.716 | -0.334 | -1.17 | 0.469 | 0.326 | -0.605 | -0.632 | 0.98 | 1.11 | -0.001 | -0.138 | 1.31 | 2.07 | 2.47
CC(C)CNC(=O)[C@@H]1c2ccccc2C(=O)N(Cc2ccc(OC(F)(F)F)cc2)[C@H]1c1ccc(CO)cc1 | 1.46 | 0.799 | 0.922 | -0.787 (inactive) | 0.64 | 1.28 | 0.346 | 1.26 | 0.407 | 0.254 | -0.491 | -0.913 | 0.569 | 0.986 | -0.614 | 0.0519 | -0.0234 | 0.327 | 1.69 | 1.74
C=CCNC(=O)[C@H]1[C@@H]2C(=O)O[C@@H](c3ccccc3)[C@@H](c3ccccc3)N2[C@@H](c2ccc(OCCO)cc2)[C@]12C(=O)Nc1ccc(C#CCCO)cc12 | 1.36 | 0.299 | 0.797 | -1.26 (inactive) | 0.241 | -0.145 | -0.105 | 0.359 | -0.059 | 0.629 | 0.699 | -0.735 | -0.0631 | 0.0076 | 0.295 | -0.175 | -0.0769 | 0.332 | 1.42 | 1.9
COC(=O)C(CC#Cc1ccc2c(c1)[C@]1(C(=O)N2)[C@H](c2ccccc2OCCO)N2[C@H](c3ccccc3)[C@H](c3ccccc3)OC(=O)[C@H]2[C@@H]1C(=O)N1CCCCCCC1)C(=O)OC | 2.12 | 3.07 | 1.7 | -1.09 (inactive) | 1.55 | 1.47 | 1.91 | 1.77 | 2.52 | 1.79 | 1.48 | -1.95 | 1.73 | 3.07 | 1.76 | 1.46 | 2.72 | 3.54 | 5.82 | 3.89
COC(=O)c1c(CC[C@@H](CO)NC(=O)Nc2ccc(OC)cc2)oc(C(=O)Cc2ccccc2)c1C(=O)OC | 1.36 | 0.0707 | -0.0477 | -0.487 (inactive) | 0.394 | 0.618 | 0.0445 | 0.325 | 0.353 | 0.306 | 0.316 | 0.685 | 0.239 | -0.315 | -0.464 | -0.0445 | -0.138 | 0.068 | 0.333 | 0.655
CC(C)C(=C=CC[C@@H](O)c1ccc(CO)o1)CCO | 1.78 | -0.2 | -0.479 | -0.493 (inactive) | 0.9 | 0.367 | -0.171 | 0.197 | 0.39 | 1.08 | 0.185 | -0.744 | 0.0308 | -0.108 | -0.13 | -0.178 | -0.123 | 0.0954 | 0.42 | 0.205
CCCCCCC#C[Si](O[C@H](c1ccccc1)c1cn(Cc2ccccc2)nn1)(C(C)C)C(C)C | -0.068 | -0.0783 | -0.14 | -1.51 (inactive) | 0.232 | 0.305 | 0.302 | 0.388 | 0.279 | 0.403 | 0.382 | -1.93 | 0.367 | -0.0092 | 0.716 | -0.151 | -0.108 | -0.183 | 0.523 | 0.172
